Assay results as given in the supplement of paper PMC12282887.
± gives the standard deviation of the averaged measurements.

System: E. coli BW25113 marRABp lux reporter
Experiment: promoter activity interaction Z-score (Lux/OD deviation from empty-vector control); higher = stronger promoter induction by the compound
Experimental: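 E. coli BW25113 (wild type or ΔmarA/ΔsoxS/Δrob) carrying pTU175 luxCDABE promoter reporters was grown in LB in 384-well plates at 37°C with each of 94 compounds at 4 two-fold concentrations, in biological duplicates. Luminescence and OD600 were read every 30 min for 12 h and integrated as AUC over 8 h (0-8 h WT, 1-9 h mutants). Lux AUC was divided by OD AUC; the interaction score is the residual of a Huber robust fit of each promoter against the empty-vector control, then Z-transformed per promoter.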

Cc1cc(NS(=O)(=O)c2ccc(N)cc2)no1 [Sulfamethoxazole]
promoter activity interaction Z-score (3.2 µg/ml, genetic background: wild type): 0.00674 ± 0.34
promoter activity interaction Z-score (3.2 µg/ml, genetic background: ΔmarA): 0.0321 ± 0.081
promoter activity interaction Z-score (3.2 µg/ml, genetic background: Δrob): 0.113 ± 0.29
promoter activity interaction Z-score (3.2 µg/ml, genetic background: ΔsoxS): -0.135 ± 0.18
promoter activity interaction Z-score (6.3 µg/ml, genetic background: wild type): 0.078 ± 0.084
promoter activity interaction Z-score (6.3 µg/ml, genetic background: ΔmarA): 0.138 ± 0.34
promoter activity interaction Z-score (6.3 µg/ml, genetic background: Δrob): 0.302 ± 0.037
promoter activity interaction Z-score (6.3 µg/ml, genetic background: ΔsoxS): 0.0733 ± 0.34
promoter activity interaction Z-score (12.7 µg/ml, genetic background: wild type): 0.411 ± 0.27
promoter activity interaction Z-score (12.7 µg/ml, genetic background: ΔmarA): 0.542 ± 0.015
promoter activity interaction Z-score (12.7 µg/ml, genetic background: Δrob): 0.6901 ± 0.0031
promoter activity interaction Z-score (12.7 µg/ml, genetic background: ΔsoxS): 0.275 ± 0.14
promoter activity interaction Z-score (25.3 µg/ml, genetic background: wild type): 0.782 ± 0.098
promoter activity interaction Z-score (25.3 µg/ml, genetic background: ΔmarA): 1.15 ± 0.06
promoter activity interaction Z-score (25.3 µg/ml, genetic background: Δrob): 1.2 ± 0.13
promoter activity interaction Z-score (25.3 µg/ml, genetic background: ΔsoxS): 1.31 ± 0.61

CNC[C@H](O)c1ccc(O)c(O)c1 [Adrenalin]
promoter activity interaction Z-score (13.7 µg/ml, genetic background: wild type): 0.121 ± 0.2
promoter activity interaction Z-score (13.7 µg/ml, genetic background: ΔmarA): -0.289 ± 0.22
promoter activity interaction Z-score (13.7 µg/ml, genetic background: Δrob): -0.0038 ± 0.073
promoter activity interaction Z-score (13.7 µg/ml, genetic background: ΔsoxS): -0.111 ± 0.21
promoter activity interaction Z-score (27.5 µg/ml, genetic background: wild type): 0.38 ± 0.26
promoter activity interaction Z-score (27.5 µg/ml, genetic background: ΔmarA): 0.173 ± 0.6
promoter activity interaction Z-score (27.5 µg/ml, genetic background: Δrob): 0.209 ± 0.28
promoter activity interaction Z-score (27.5 µg/ml, genetic background: ΔsoxS): 0.0712 ± 0.22
promoter activity interaction Z-score (54.9 µg/ml, genetic background: wild type): -0.365 ± 0.31
promoter activity interaction Z-score (54.9 µg/ml, genetic background: ΔmarA): -0.424 ± 0.13
promoter activity interaction Z-score (54.9 µg/ml, genetic background: Δrob): -0.339 ± 0.43
promoter activity interaction Z-score (54.9 µg/ml, genetic background: ΔsoxS): -0.285 ± 0.12
promoter activity interaction Z-score (109.8 µg/ml, genetic background: wild type): -0.142 ± 0.4
promoter activity interaction Z-score (109.8 µg/ml, genetic background: ΔmarA): -0.43 ± 0.15
promoter activity interaction Z-score (109.8 µg/ml, genetic background: Δrob): 0.0375 ± 0.16
promoter activity interaction Z-score (109.8 µg/ml, genetic background: ΔsoxS): 0.218 ± 0.26
